Growth inhibition data for six compounds are collected here from PubChem BioAssay (NCI).

Assay [1] in a line: NCI Yeast Anticancer Drug Screen. Data for the rad50 strain (AID 155).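 Further: 0% = growth of vehicle-only cultures of the same strain.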 The conditions noted are these: S. cerevisiae rad50 strain growth inhibition, hits give high values. A digest of the protocol:
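Genetically altered yeast (DNA repair pathway); compound treatment; growth inhibition vs vehicle ctrl.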

Assay [2] is described as follows: NCI Yeast Anticancer Drug Screen. Data for the mec2-1 strain (AID 157). The conditions noted are these: S. cerevisiae mec2-1 strain, hits give high values. A digest of the protocol:
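Cells of the genetically defined mec2-1 yeast strain are incubated with test compound. Inhibition of growth is calculated against vehicle-treated controls.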

Assay [3] in a line: NCI Yeast Anticancer Drug Screen. Data for the sgs1 mgt1 strain (AID 161).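 Further: 0% = growth of cultures given vehicle only.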 The conditions noted are these: S. cerevisiae sgs1 mgt1 strain, hits give high values. The procedure, abridged: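 Inhibition of yeast growth, normalised to vehicle-treated controls, is reported for a strain bearing genetic alterations in DNA damage repair.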
Assay [4] can be described thus: NCI Yeast Anticancer Drug Screen. Data for the cln2 rad14 strain (AID 165).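 Further: 0% = growth equal to vehicle treated cultures.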 The note with it: S. cerevisiae cln2 rad14 strain, hits give high values. The procedure, abridged:
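The screen exposed genetically defined yeast (cln2 rad14) to test compounds and scored growth inhibition relative to vehicle-treated controls.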

Assay [5] in a line: NCI Yeast Anticancer Drug Screen. Data for the bub3 strain (AID 167). The conditions noted are these: S. cerevisiae bub3 mutant strain, hits give high values. A digest of the protocol:
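Yeast carrying a defined mutation is treated with each compound, and growth is compared with that of vehicle-exposed cells to give inhibition.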

Assay [6] can be described thus: NCI Yeast Anticancer Drug Screen. Data for the mlh1 rad18 strain (AID 175). The conditions noted are these: S. cerevisiae mlh1 rad18 strain growth inhibition, hits give high values. A digest of the protocol: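 Compound-treated yeast growth, normalised to vehicle controls. Strain bears defined DNA repair mutations.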
[7] abbreviates: at 5.0 µM (retest, dose inferred, filed as 0.5).
The mark [8] stands for this setting: at 50.0 µM (retest, dose inferred, filed as 5.0).

Each structure is given as a SMILES string. This is part of a sample that, as a whole, favours compounds with a hit. Of some 79,000 tested, about 15% had one in any assay. Unmarked numbers belong to inactive results. Calls of active or inactive are those of the source. No stated cut-off is given here; in the data, active means growth inhibition above about 70%; inactive means the rest.

For `[O-][n+]1c2ccccc2cc2c1c1ccccc1n2O`, the growth inhibition is -1% in assay [1] (setting [7]); 1% in assay [1] (setting [8]); 20.1% in assay [1] (at 50.0 µM); 0% in assay [2] (setting [7]); 0% in assay [2] (setting [8]); 5.2% in assay [2] (at 50.0 µM). The growth inhibition in assay [3] (setting [7]) is -7%; in assay [3] (setting [8]), -3%; in assay [3] (at 50.0 µM), 17.7%; in assay [4] (setting [7]) it was 4%; in assay [4] (setting [8]) it was 8%; in assay [4] (at 50.0 µM), 46.4%. The growth inhibition is 6% in assay [5] (setting [7]); 4% in assay [5] (setting [8]); 0.45% in assay [5] (at 50.0 µM); -4% in assay [6] (setting [7]); -5% in assay [6] (setting [8]); 13.9% in assay [6] (at 50.0 µM).

Turning to `COc1ccc(CCN2C(=O)C(=O)N(C3CCCCC3)C2=O)cc1OC`, the growth inhibition in assay [1] (setting [7]) was -1%; in assay [1] (setting [8]), 2%; in assay [1] (at 50.0 µM), 75.4% (active); in assay [2] (setting [7]), -1%; in assay [2] (setting [8]), 0%; in assay [2] (at 50.0 µM), 11.9%. Moreover, the growth inhibition in assay [3] (setting [7]) was -3%; in assay [3] (setting [8]), -3%; in assay [3] (at 50.0 µM), 26.9%; in assay [4] (setting [7]), -2%; in assay [4] (setting [8]), 0%; in assay [4] (at 50.0 µM) it was 12.8%. Further, the growth inhibition in assay [5] (setting [7]) is -2%; in assay [5] (setting [8]), -5%; in assay [5] (at 50.0 µM) it was 34.1%; in assay [6] (setting [7]) it was -6%; in assay [6] (setting [8]), -8%; in assay [6] (at 50.0 µM), 38.4%.

As to `O=C(O)c1ccccc1C1c2ccccc2Oc2ccccc21`, the growth inhibition in assay [1] (setting [7]) was 36%; in assay [1] (setting [8]), 5%; in assay [1] (at 50.0 µM) it was 95.4% (active); in assay [2] (setting [7]) it was -2%; in assay [2] (setting [8]), 16%; in assay [2] (at 50.0 µM), 94% (active). In addition, the growth inhibition is -3% in assay [3] (setting [7]); 3% in assay [3] (setting [8]); 95.4% (active) in assay [3] (at 50.0 µM); 5% in assay [4] (setting [7]); 6% in assay [4] (setting [8]); 97.3% (active) in assay [4] (at 50.0 µM). Besides, the growth inhibition in assay [5] (setting [7]) was 7%; in assay [5] (setting [8]) it was 17%; in assay [5] (at 50.0 µM) it was 91.2% (active); in assay [6] (setting [7]), 0%; in assay [6] (setting [8]), 7%; in assay [6] (at 50.0 µM) it was 95.8% (active).

On to `CN(C)CC1(C)CC/C(=C\c2ccc(Cl)cc2)C1=O` (stereo not drawn), for which the growth inhibition in assay [1] (setting [7]) was 3%; in assay [1] (setting [8]), 28%; in assay [1] (at 50.0 µM) it was 62%; in assay [2] (setting [7]), -14%; in assay [2] (setting [8]), 16%; in assay [2] (at 50.0 µM) it was 38.2%. For the same compound, the growth inhibition in assay [3] (setting [7]) was 7%; in assay [3] (setting [8]), 39%; in assay [3] (at 50.0 µM), 67.7%; in assay [4] (setting [7]), 10%; in assay [4] (setting [8]) it was 36%; in assay [4] (at 50.0 µM), 52.5%. Also, the growth inhibition was 15% in assay [5] (setting [7]); 65% in assay [5] (setting [8]); 35.4% in assay [5] (at 50.0 µM); 9% in assay [6] (setting [7]); 57% in assay [6] (setting [8]); 71.1% (active) in assay [6] (at 50.0 µM).

Consider `O=C(c1ccccc1)c1[nH]c2ccccc2c(=O)c1-c1ccc([N+](=O)[O-])cc1`, for which the growth inhibition is -6% in assay [1] (setting [7]); 96% (active) in assay [1] (setting [8]); 97.6% (active) in assay [1] (at 50.0 µM); -9% in assay [2] (setting [7]); 98% (active) in assay [2] (setting [8]); 97.5% (active) in assay [2] (at 50.0 µM). For the same compound, the growth inhibition in assay [3] (setting [7]) was -16%; in assay [3] (setting [8]), 98% (active); in assay [3] (at 50.0 µM), 98.3% (active); in assay [4] (setting [7]), -13%; in assay [4] (setting [8]), 97% (active); in assay [4] (at 50.0 µM), 97.6% (active). In addition, the growth inhibition in assay [5] (setting [7]) is -8%; in assay [5] (setting [8]) it was 96% (active); in assay [5] (at 50.0 µM) it was 97.5% (active); in assay [6] (setting [7]), 3%; in assay [6] (setting [8]), 94% (active); in assay [6] (at 50.0 µM), 98.3% (active).

`O=C(Nc1cc(Cl)ccc1Cl)Nc1ccc(Cl)cc1C(=O)c1ccccc1`: the growth inhibition in assay [1] (setting [7]) is 98% (active); in assay [1] (setting [8]) it was 99% (active); in assay [1] (at 50.0 µM) it was 84.9% (active); in assay [2] (setting [7]) it was 97% (active); in assay [2] (setting [8]), 98% (active); in assay [2] (at 50.0 µM), 91.6% (active). In addition, the growth inhibition in assay [3] (setting [7]) is 27%; in assay [3] (setting [8]), 95% (active); in assay [3] (at 50.0 µM) it was 88.9% (active); in assay [4] (setting [7]), 73% (active); in assay [4] (setting [8]), 92% (active); in assay [4] (at 50.0 µM), 88% (active). Moreover, the growth inhibition is 71% (active) in assay [5] (setting [7]); 87% (active) in assay [5] (setting [8]); 79.3% (active) in assay [5] (at 50.0 µM); 100% (active) in assay [6] (setting [7]); 99% (active) in assay [6] (setting [8]); 88.2% (active) in assay [6] (at 50.0 µM).
